This is a sample that favours compounds with a hit; in the whole collection about 1.2% have one here.
Anesthetic bind: qHTS Assay for Identification of Novel General Anesthetics; Ferritin light chain (Equus caballus), P02791; apoferritin/1-aminoanthracene competitive binding, fluorescence; Potency, µM (doses to about 77.5 µM), most hits filed as inhibitors; 350,000 tested, 0.074% active; also: nearly all actives have a fitted effect of over 20% in size
Target sequence (P02791 2-175 limits assumed): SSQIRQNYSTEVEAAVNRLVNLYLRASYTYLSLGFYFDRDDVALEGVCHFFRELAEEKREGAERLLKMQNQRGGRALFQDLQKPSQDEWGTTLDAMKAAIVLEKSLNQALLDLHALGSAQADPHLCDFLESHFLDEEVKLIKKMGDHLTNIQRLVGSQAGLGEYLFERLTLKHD
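Steps: apoferritin (10 uM) was premixed with half-saturated 1-AMA in PBS, compounds were pin-transferred, plates stood 10 min at room temperature, fluorescence was read at 380/535 nm, and curves were fitted with a Hill equation.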
BRCA1 expr act: qHTS Assay to Identify Small Molecule Activators of BRCA1 Expression. Potency, µM (doses to about 46.1 µM), hits mostly activators. MCF7-BRCA1-FFLuc reporter, luminescence, 48 h; response scale: scaled: vehicle 0%, 10 µM genistein 100%. AID 624202, 2012. 380,000 tested, 1.1% active; also: nearly all actives have a fitted effect of over 80% in size
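Using MCF7 cells harboring a BRCA1 firefly luciferase reporter, plated 2 h before compound pinning, the screen measured luminescence after 48 h incubation. Responses were normalized to DMSO and 10 microM genistein, then fitted for concentration-effect.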
PTAP TSG101 blk: qHTS Assay for Iinhibitors of HIV-1 Budding by Blocking the Interaction of PTAP/TSG101; Tumor susceptibility gene 101 protein (Homo sapiens), Q99816; Fluorescence polarization, FITC-PTAP peptide / Tsg101 binding; Potency, µM (titrated, usually from 115 µM), most hits filed as inhibitors; 340,000 tested, under 10 active; AID 493005, 2010; active = well fitted inhibition curve with a large enough effect in the main read-out, with a control signal flat, not every such curve was filed as active; inconclusive = small, poorly fitted or top-dose-only effect, or effect the other way, or a change in a side signal; inactive = no such curve, though single readings can be large or run the other way
Target sequence (Q99816 whole entry, looked up): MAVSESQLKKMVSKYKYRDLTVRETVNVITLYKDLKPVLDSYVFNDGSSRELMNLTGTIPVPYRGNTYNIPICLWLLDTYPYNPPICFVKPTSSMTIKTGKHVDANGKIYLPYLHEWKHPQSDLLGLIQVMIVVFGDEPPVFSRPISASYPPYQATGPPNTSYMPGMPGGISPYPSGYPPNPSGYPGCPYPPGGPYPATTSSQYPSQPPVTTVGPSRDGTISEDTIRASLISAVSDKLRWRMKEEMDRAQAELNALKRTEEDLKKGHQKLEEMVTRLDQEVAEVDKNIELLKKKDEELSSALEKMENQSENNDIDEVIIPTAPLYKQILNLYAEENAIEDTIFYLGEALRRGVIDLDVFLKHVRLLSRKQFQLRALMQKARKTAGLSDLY
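Fluorescence anisotropy tracks displacement of a FITC-tagged PTAP peptide (50 nM) from the Tsg101 binding domain (10 uM), following a 20 min room-temperature incubation at pH 7.5.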
ASM inhibitor: Inhibitors of Secretory Acid Sphingomyelinase (S-ASM): qHTS. Sphingomyelin phosphodiesterase (Homo sapiens), P17405. placental ASM, HMU-PC fluorogenic substrate, 60 min. 340,000 tested, 0.006% active. Potency, µM (doses to about 57.5 µM), actives largely listed as inhibitors
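Steps: dispense placental human ASM, pin compound, wait 10 min at room temperature, add HMU-PC0 substrate at 9 uM final, incubate 60 min at 37 °C, add stop solution raising pH to 10, read fluorescence.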
TSHR antag: Antagonists of the Thyroid Stimulating Hormone Receptor: HTS campaign; Thyrotropin receptor (Homo sapiens), P16473; TSHR-expressing cells, TSH-stimulated cAMP HTRF, 2 h; active compounds read low; activity change, negative = inhibition, % at 11.5 µM; 330,000 tested, 0.2% active; AID 504810, 2011;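 active = activity change below a set negative limit, meaning inhibition stronger than a set level, cut at about -70% in these data; inconclusive = activity change between two set negative limits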
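Antagonism was scored as loss of TSH-driven cAMP in TSHR cells, stimulated with 4nM TSH (EC80) for 2 hours at 37 deg C and detected by homogeneous HTRF competition immunoassay.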
Hits are given with their value; n = inactive; u = inconclusive; x = no result shown; [ ] = another dose, or the depositor's remark. Unless noted, calls follow the shape of the dose curve; as a rule, active = well fitted curve in the direction sought with a large enough effect; inconclusive = small, poorly fitted or top-dose-only effect, or another doubt; inactive = no such curve, though single readings can be large; an effect the other way counts as inactive or inconclusive.

SMILES	Anesthetic bind	BRCA1 expr act	PTAP TSG101 blk	ASM inhibitor	TSHR antag
O=C(NCCCc1ccccc1)c1ccccc1	n	10µM	n	n	n
O=C(CN1C(=O)c2ccccc2S1(=O)=O)c1ccccc1	n	n	n	n	n
N#Cc1ccc(C=NN2CCCCCC2)cc1	x	6.3µM	n	n	x
Cc1sc2ccccc2[n+]1CCCC[n+]1c(C)sc2ccccc21	x	n	x	x	x
O=C(Nc1ccn(Cc2ccccc2)n1)c1ccc2c(c1)OCO2	n	u	n	n	n
CCOc1ccc(-c2ccc(SCc3ccccn3)nn2)cc1	n	4.5µM	n	n	n
Cc1ccc(OCC(=O)N2CCc3ccccc3C2)c(Br)c1	n	12.6µM	n	n	n
Cc1cc(NC(=O)c2ccoc2C)ccc1Br	x	n	n	n	n
CC(C)N1C(=O)/C(=C\c2nc3ccccc3c(=O)[nH]2)c2ccccc21	u	n	n	32µM	n
CN(C)/C=C1\Oc2ccc3ccccc3c2C1=O	n	7.1µM	n	n	n
CN1CCN(CCc2nc3cc(NC(=O)c4ccco4)ccc3n2C)CC1	n	n	n	n	n
CC1CCCCN1C(=O)c1cnn2c1NC(=C1CC1)C=C2C(F)F (stereo not given)	x	n	x	x	x
CN1CCc2ccc3c4c2[C@]1(C)Cc1cccc(c1-4)OCO3	n	x	x	x	x
C=C1CCC2C(C)(C)[C@@H](O)CC[C@@]2(C)[C@@H]1COc1ccc2ccc(=O)oc2c1 (stereo not given in full)	n	n	n	n	-75.7
O=C(c1coc2ccc(O)cc12)C1CC1	u	n	n	n	n
CC(C)NC(=O)COC(=O)CNC(=O)C1CCCCC1	x	n	x	x	x
O=C(CSc1cccc2cccnc12)N/N=C/c1ccc(O)cc1	n	n	n	n	-78
COc1ccc(-n2nc(C(=O)NCC(=O)N3CCC(C)CC3)c3ccccc3c2=O)c(OC)c1	n	u	n	n	n
COc1ccc(C(=O)NCCS(=O)(=O)NCCc2ccccc2)cc1	x	4.5µM	n	n	n
O=C1c2ccccc2NC(c2ccc(Br)o2)N1O (stereo not given)	x	11.2µM	n	n	n
Cc1ccc(C)n1-c1ccc(-c2ccn[nH]2)cc1	n	n	n	n	n
Cc1ccc(NC(=O)c2ccoc2C)cc1C	u	6.3µM	n	n	n
CC(=O)Nc1ccc2c(c1)nc(CCNC(=O)c1ccco1)n2C	n	n	n	n	n
Clc1ccc(Cn2cc3c(n2)-c2cc4ccccc4n2C3)cc1	x	n	x	x	x
CCOC(=O)c1cnc(SC)nc1N	n	n	n	n	n
SMILES	Anesthetic bind	BRCA1 expr act	PTAP TSG101 blk	ASM inhibitor	TSHR antag
CCOc1ccc(N(CC(=O)Nc2ccc(OC)cc2)S(C)(=O)=O)cc1	n	u	n	n	n
COc1cccc(NC(=O)N2CCN3CCCCC3C2)c1 (stereo not given)	n	x	x	x	x
Cc1ccc(-c2nn(-c3ccccc3)cc2CO)cc1	n	7.9µM	n	n	n
COc1ccc(C(=O)N2CCn3c2nc2ccccc23)cc1	n	13µM	n	n	n
OC[C@H]1NC[C@@H](O)[C@@H](O)[C@@H]1O	n	x	x	x	x
c1ccc(CCCc2nc(-c3ccccn3)no2)cc1	n	7.08µM	n	n	n
O=C(OCC(=O)N1CCN(c2ccccc2)CC1)c1ccccc1[N+](=O)[O-]	x	12.6µM	n	n	n
CCOC(=O)c1cnc(SCC(=O)c2ccc(C)cc2)nc1N	n	n	n	n	n
COc1ccc(N2CCN(c3cnc4ccccc4n3)CC2)cc1	n	u	n	n	n
COC(=O)CN1C(=O)COc2ccc(S(=O)(=O)N3CCCC3)cc21	n	n	n	n	-134.6
Cc1ccc(C(=O)Nc2cccc(-c3ccc(N4CCOCC4)nn3)c2)cc1	x	u	n	n	n
c1ccc(CSc2ccc(-c3cccs3)nn2)nc1	n	7.9µM	n	n	n
Cc1cccc(N/C=C/c2onc(C)c2[N+](=O)[O-])c1	u	2.51µM	n	n	x
N/C(=N\OC(=O)Cc1ccccc1)c1ccccc1Cl	u	14µM	n	n	n
O=C(NCCNC(=O)c1ccc(Br)o1)c1ccc(Br)o1	n	n	n	n	n
CCN(CC)CC(=O)c1c(C)n(C)c2ccc(OC)cc12	x	n	x	x	x
Cc1ccc(-c2cc(C(=O)N3CCN(c4ccccc4O)CC3)c3ccccc3n2)o1	n	4.5µM	n	n	n
O=C(CSc1nc2ccccc2o1)Nc1ccc(N2CCOCC2)c(Cl)c1	u	6.3µM	n	n	n
CSc1ccccc1OCc1cc(C(=O)N2CCSCC2)no1	n	4.5µM	n	n	n
C[C@H](CCC(=O)NCC(=O)O)C1CC[C@H]2[C@H]3C(C[C@H](O)[C@]12C)[C@@]1(C)CC[C@@H](O)C[C@H]1C[C@H]3O (stereo not given in full)	n	x	x	x	x
CNc1nc(N2CCCN(C)CC2)nc2cc(OC)c(OC)cc12	x	n	x	x	x
COc1ccc(C2=Nn3c(nnc3-c3cccc(OC)c3OC)SC2)c(OC)c1	n	x	x	x	x
CNc1cncc(-c2cccc(OC)c2F)n1	x	11µM	x	x	x
Cc1sc(=NC(=O)c2ccco2)n(C)c1-c1ccc(Cl)cc1	n	6.31µM	n	n	n
CC(C)[C@H](NC(=O)[C@H](CC(=O)O)NC(=O)CNC(=O)[C@@H](N)CCCN=C(N)N)C(=O)O	n	x	x	x	x

High-throughput results deposited in PubChem BioAssay by National Center for Advancing Translational Sciences (NCATS).
